In PubChem BioAssay:
The source made the active and inactive calls.

Legend:
[1] = E. coli DRC41 culture turbidity changes, primary screen, E. coli filamentation inducer project, strain DRC41, OD650, 48 h (AID 1152);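 further: E. coli MC1000 strain DRC41 lacking acrAB efflux pump and sulA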; settings: E. coli DRC41 (acrAB sulA), higher = more signal, called active from +8 up or from −8 down
[2] = small-molecule binders of probe aLefty1, primary screen, biochemical, small-molecule microarray, 635/667 nm fluorescence (AID 1153); settings: higher = more signal;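 further: score merges spot fluorescence with signal-to-noise ratio from the scanned slide images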
[3] = PSAC antagonists in infected red cells, primary screen, cell-based, P. falciparum Indochina, OD700, 1 h (AID 1154); settings: P. falciparum Indochina infected RBC osmotic lysis, higher = more signal, called active from +8 up or from −8 down
[4] = PSAC antagonists in infected red cells, primary screen, cell-based, P. falciparum Indochina, OD700, 2 h (AID 1155);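 further: lysis reports solute entry through the parasite surface anion channel PSAC; channel blockers reduce lysis of infected cells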; settings: P. falciparum Indochina infected erythrocytes, osmotic lysis OD700; higher = more signal, called active from +8 up or from −8 down
[5] = osmotic lysis modulators in infected erythrocytes, primary screen, PSAC antagonist project, cell-based, P. falciparum Indochina, OD700, 3 h (AID 1156); settings: higher = more signal, called active from +8 up or from −8 down
[6] = PSAC antagonists in infected red cells, primary screen, cell-based, P. falciparum Indochina, OD700, 18 h (AID 1157); settings: P. falciparum Indochina infected erythrocytes, osmotic lysis OD700, 18 h; higher = more signal, called active from +8 up or from −8 down
[7] = modulators of S6 phosphorylation in cells, primary screen, cell-based, A549, cytoblot, luminescence, serum-stimulated (AID 1158); settings: A549 phospho-S6 cytoblot, 5 h, higher = more signal;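 further: serum-stimulated A549 lung adenocarcinoma cells; signal is phosphorylated S6 detected by cytoblot immunostaining with HRP secondary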
[8] = target: NADPH oxidase 2 (Homo sapiens) (UniProt P04839); assay: NOX2-dependent H2O2 signal modulators, primary screen, NOX inhibitor project, cell-based, HEK293-NOX2, PMA-stimulated, Amplex Red fluorescence (AID 1159); settings: 45 min, higher = more signal, called active from +8 up or from −8 down; further: test concentration not given here
Chain of NADPH oxidase 2 (Homo sapiens) (P04839 whole entry, looked up): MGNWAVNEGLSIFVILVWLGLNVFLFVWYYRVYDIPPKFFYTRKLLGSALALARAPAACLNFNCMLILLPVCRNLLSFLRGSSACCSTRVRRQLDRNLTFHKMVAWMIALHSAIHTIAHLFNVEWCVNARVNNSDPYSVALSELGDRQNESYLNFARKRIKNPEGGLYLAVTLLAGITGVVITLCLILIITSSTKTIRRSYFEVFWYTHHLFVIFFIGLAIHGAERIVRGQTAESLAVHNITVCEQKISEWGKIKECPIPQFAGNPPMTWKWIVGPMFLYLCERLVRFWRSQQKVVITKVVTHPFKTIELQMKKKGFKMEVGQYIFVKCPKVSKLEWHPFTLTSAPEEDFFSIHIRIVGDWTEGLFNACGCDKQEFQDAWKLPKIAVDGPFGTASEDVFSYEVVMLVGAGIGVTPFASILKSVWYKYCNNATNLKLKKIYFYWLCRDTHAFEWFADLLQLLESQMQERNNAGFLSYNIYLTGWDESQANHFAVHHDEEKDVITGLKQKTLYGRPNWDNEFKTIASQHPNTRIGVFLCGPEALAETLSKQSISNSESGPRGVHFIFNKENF

[9] = target: NADPH oxidase 4 (Homo sapiens) (UniProt Q9NPH5); assay: NOX4-dependent H2O2 signal modulators, primary screen, NOX inhibitor project, cell-based, HEK293-NOX4, tetracycline-induced, Amplex Red fluorescence (AID 1160); settings: 45 min, higher = more signal, called active from +8 up or from −8 down
Chain of NADPH oxidase 4 (Homo sapiens) (Q9NPH5 whole entry, looked up): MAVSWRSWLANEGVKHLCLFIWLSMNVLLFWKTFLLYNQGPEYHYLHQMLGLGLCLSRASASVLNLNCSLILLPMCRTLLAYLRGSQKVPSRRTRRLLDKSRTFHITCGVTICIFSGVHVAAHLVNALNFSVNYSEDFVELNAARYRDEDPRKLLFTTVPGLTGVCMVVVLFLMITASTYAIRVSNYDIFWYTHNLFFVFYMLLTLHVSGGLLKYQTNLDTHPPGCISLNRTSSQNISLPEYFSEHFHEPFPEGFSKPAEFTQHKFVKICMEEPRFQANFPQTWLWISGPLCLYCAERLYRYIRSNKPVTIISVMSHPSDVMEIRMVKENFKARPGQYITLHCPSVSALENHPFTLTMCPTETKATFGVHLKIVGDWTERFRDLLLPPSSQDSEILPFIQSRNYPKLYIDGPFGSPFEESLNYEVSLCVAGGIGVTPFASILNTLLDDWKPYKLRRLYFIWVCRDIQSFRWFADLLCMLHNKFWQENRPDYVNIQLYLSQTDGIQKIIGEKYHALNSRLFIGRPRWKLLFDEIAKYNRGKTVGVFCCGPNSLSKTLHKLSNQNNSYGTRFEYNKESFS

[10] = target: NADPH oxidase 5 (Homo sapiens) (UniProt Q96PH1); assay: NOX5-dependent H2O2 signal modulators, primary screen, NOX inhibitor project, cell-based, HEK293-NOX5, Amplex Red fluorescence (AID 1161); settings: HEK293-NOX5, ionomycin, 45 min, higher = more signal
Chain of NADPH oxidase 5 (Homo sapiens) (Q96PH1 whole entry, looked up): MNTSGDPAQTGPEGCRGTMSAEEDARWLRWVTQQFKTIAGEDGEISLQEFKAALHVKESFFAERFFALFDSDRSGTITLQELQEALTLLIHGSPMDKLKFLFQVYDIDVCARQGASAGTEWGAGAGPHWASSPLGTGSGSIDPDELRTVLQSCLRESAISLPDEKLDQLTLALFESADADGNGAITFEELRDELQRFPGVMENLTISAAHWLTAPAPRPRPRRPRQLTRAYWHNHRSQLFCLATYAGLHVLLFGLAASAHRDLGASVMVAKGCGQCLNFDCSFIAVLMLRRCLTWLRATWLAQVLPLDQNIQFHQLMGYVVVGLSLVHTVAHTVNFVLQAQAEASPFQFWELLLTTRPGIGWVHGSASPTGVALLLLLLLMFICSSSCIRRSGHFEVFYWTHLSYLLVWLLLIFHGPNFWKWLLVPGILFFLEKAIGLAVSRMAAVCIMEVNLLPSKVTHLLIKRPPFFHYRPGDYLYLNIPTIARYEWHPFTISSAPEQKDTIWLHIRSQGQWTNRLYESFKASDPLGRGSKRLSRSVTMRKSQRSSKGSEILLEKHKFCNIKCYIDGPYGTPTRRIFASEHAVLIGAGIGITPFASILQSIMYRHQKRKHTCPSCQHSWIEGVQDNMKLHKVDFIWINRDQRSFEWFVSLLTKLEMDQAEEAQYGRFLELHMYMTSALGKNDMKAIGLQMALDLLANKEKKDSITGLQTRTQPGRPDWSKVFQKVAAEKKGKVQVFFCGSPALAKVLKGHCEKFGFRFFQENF

Compound | z-score [1] | composite z-score [2] | z-score [3] | z-score [4] | z-score [5] | z-score [6] | z-score [7] | z-score [8] | z-score [9] | z-score [10]
C=CCNC(=O)[C@@H]1[C@H]2C(=O)O[C@H](c3ccccc3)[C@H](c3ccccc3)N2[C@H](c2ccc(OCCO)cc2)[C@@]12C(=O)Nc1ccc(C#CC3(O)CCCCCC3)cc12 | 0.668 (inactive) | 0.239 | 4.16 (inactive) | 0.444 (inactive) | 1.02 (inactive) | -0.882 (inactive) | 1.35 | 0.385 (inactive) | -1.05 (inactive) | -1.63
COC(=O)C1=CC(CCCO)=CC(c2cccs2)N(Cc2cc3c(cc2Br)OCO3)C=C1C(=O)OC (stereo not given) | 0.801 (inactive) | -0.0629 | 5.84 (inactive) | 1.17 (inactive) | 0.277 (inactive) | 0.621 (inactive) | -0.176 | 1 (inactive) | -1.26 (inactive) | 1.05
O=C1C2C=CC(C(O)C3CCCCC3)N(n3cnnc3)C2C(=O)N1Cc1ccccc1 (stereo not given) | 0.253 (inactive) | 0.375 | 2.45 (inactive) | -0.471 (inactive) | 0.312 (inactive) | -1.6 (inactive) | 1.75 | -4 (inactive) | -0.921 (inactive) | -5.07
C=CCNC(=O)[C@H]1[C@@H]2C(=O)O[C@@H](c3ccccc3)[C@@H](c3ccccc3)N2[C@@H](c2ccccc2OCCO)[C@]12C(=O)N(C(=O)OCCOC)c1ccc(C#Cc3ccc(OC)cc3)cc12 | 0.296 (inactive) | 0.0114 | 2.46 (inactive) | 1.98 (inactive) | 0.0435 (inactive) | 1.25 (inactive) | 0.638 | 1.74 (inactive) | 0.404 (inactive) | 0.673
COc1ccc(NN2C(C(O)c3ccc(I)cc3)C=CC3C(=O)N(C4CCCCC4)C(=O)C32)cc1 (stereo not given) | -0.111 (inactive) | 0.425 | 3.84 (inactive) | 1.16 (inactive) | -0.0985 (inactive) | 0.706 (inactive) | -0.569 | 0.0194 (inactive) | -0.672 (inactive) | -1.16
N#Cc1ccc(-c2cccc(=O)o2)cc1 | -0.729 (inactive) | -0.0954 | 3.14 (inactive) | 1.15 (inactive) | -0.598 (inactive) | 0.979 (inactive) | -0.0905 | 0.191 (inactive) | -1.72 (inactive) | 0.172
CCCNC(=O)[C@@]1(Sc2ccc(C)cc2)CC(=O)N(Cc2ccccc2Cl)[C@@H]1c1ccc(CO)cc1I | 0.244 (inactive) | 1.08 | 5.36 (inactive) | 0.773 (inactive) | 0.206 (inactive) | 0.303 (inactive) | 0.009 | 1.24 (inactive) | -1.41 (inactive) | 1.87
O=C1O[C@H](c2ccccc2)[C@H](c2ccccc2)N2[C@H]1[C@@H](C(=O)N1CCN(c3ncccn3)CC1)[C@]1(C(=O)Nc3ccc(C#CCCO)cc31)[C@H]2c1ccc(O)cc1 | -0.951 (inactive) | 0.208 | 1.28 (inactive) | 0.436 (inactive) | 1.2 (inactive) | 0.0991 (inactive) | 0.201 | 0.84 (inactive) | 0.722 (inactive) | 1.41
CN1C(=O)C2C=CC(C(O)c3ccc(-c4ccccc4)s3)N(NC(=O)OC(C)(C)C)C2C1=O (stereo not given) | -0.898 (inactive) | 0.335 | 0.976 (inactive) | 0.524 (inactive) | -0.254 (inactive) | 0.998 (inactive) | -1.06 | -0.0373 (inactive) | -1.58 (inactive) | -0.722
COC(=O)C[C@H]1O[C@@]2(C[C@@H]1[Si](C)(C)C)C(=O)N(C)c1ccccc12 | 3.12 (inactive) | 0.14 | -1.14 (inactive) | -0.694 (inactive) | -1.23 (inactive) | -1.92 (inactive) | 0.953 | -0.465 (inactive) | 0.764 (inactive) | 1.21
C=C(COC)C(=O)CC[C@@H](OC(=O)c1ccccc1-c1ccccc1C(=O)O)c1ccc(OCCO)cc1 | -0.172 (inactive) | 0.712 | 10.8 (active) | 0.971 (inactive) | 0.489 (inactive) | 0.381 (inactive) | -0.528 | 0.849 (inactive) | -0.245 (inactive) | -1.32
COc1cc(OC)c(C(O)C2C=CC3C(=O)N(c4ccccc4)C(=O)C3N2Nc2ccc(C(C)C)cc2)cc1Br (stereo not given) | 0.857 (inactive) | -0.0889 | 2.94 (inactive) | 1.93 (inactive) | -0.255 (inactive) | 1.49 (inactive) | -1.06 | 0.0256 (inactive) | -3.73 (inactive) | -2.24
